This is an account of results in PubChem BioAssay AID489008 (National Center for Advancing Translational Sciences (NCATS), 2010).

Results filed as inconclusive are left out. Activity calls are given as the source filed them. Calls come from the whole dose curve; as a rule, active = well fitted inhibition curve with a large enough effect; inconclusive = small, poorly fitted or top-dose-only effect; inactive = flat fitted curve, though single readings scatter.
Potency is the fitted concentration of half-maximal effect.

Sequence of Ferritin light chain (Equus caballus) (P02791 2-175 limits assumed): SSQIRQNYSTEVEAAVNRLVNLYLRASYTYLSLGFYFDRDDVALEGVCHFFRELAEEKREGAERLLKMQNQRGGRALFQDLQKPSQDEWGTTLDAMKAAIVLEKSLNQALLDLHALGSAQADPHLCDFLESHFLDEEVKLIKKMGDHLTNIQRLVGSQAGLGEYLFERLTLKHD

This assay addresses Ferritin light chain (Equus caballus) (UniProt P02791). Description: Confirmation Assay for Identification of Novel General Anesthetics. Note: nearly all actives have a fitted effect of over 40% in size. To be noted: apoferritin 1-aminoanthracene fluorescence displacement. A digest of the protocol: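 Horse apoferritin (10 uM) pre-loaded with 1-AMA (50% saturated, PBS) exposed to compounds 10 min at room temperature; loss of 1-AMA fluorescence (380/535 nm) scaled between free and bound ligand, curves fitted with Hill equation.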
As for `Cc1ccc(OCc2cc(C(=O)N3CCCCCCC3)no2)cc1C`, the Potency was 22.4 µM (active).

Regarding `Nc1nnc(SCc2ccccc2Cl)s1`, the Potency is 14.1 µM (active).

Consider `CC1(COc2ccc(CC3SC(=O)NC3=O)cc2)CCCCC1` (stereo not drawn), for which the Potency was 14.1 µM (active).

Take `Cc1cc(C)cc(NC(=O)N2CCCCCCC2)c1`: the Potency is 6.31 µM (active).

For `CCNc1nc(C23CC4CC(CC(C4)C2)C3)cs1`, the Potency is 7.94 µM (active).

`O=C1C2CC=CCC2C(=O)N1Cc1ccccc1Cl` (stereo not drawn): the Potency is 7.94 µM (active).

Take `CCN(C(=O)c1ccco1)C1C2CC3CC(C2)CC1C3` (stereo not drawn): the Potency was 14.1 µM (active).

Regarding `Cc1ccc(OCC(=O)N2CCCCCCC2)cc1C`, the Potency is 35.5 µM (active).

For the compound `Nc1ccc(CSc2ccc(Cl)cc2)cc1`, the Potency is 15.8 µM (active).

Take `Cc1csc(Nc2ccc(Cl)cc2)n1`: the Potency is 31.6 µM (active).

For `O=c1[nH]c(SCC2CCCCO2)nc2ccccc12` (stereo not drawn), the Potency is 14.1 µM (active).

`Nn1cnnc1SCC(=O)Nc1ccc(C2CCCCC2)cc1`: the Potency was 7.08 µM (active).

Regarding `O=C(OCC(=O)C12CC3CC(CC(C3)C1)C2)c1ccccn1`, the Potency was 14.1 µM (active).

With `N#Cc1ccccc1NCc1ccccc1`, the Potency was 11.2 µM (active).

As for `Cc1ccc(NC2CCCN(C(=O)c3cccs3)C2)cc1C` (stereo not drawn), the Potency was 15.8 µM (active).

As to `O=C(NC1CCCCCCC1)c1ccc(Br)o1`, the Potency is 17.8 µM (active).

For `Cc1cc(C)c(C)c(OCC(=O)N2CCCCCC2)c1`, the Potency was 17.8 µM (active).

For `Cc1cc(C)n2nc(CC(=O)NC3CCCC(C)C3C)nc2n1` (stereo not drawn), the Potency was 15.8 µM (active).

As for `Cc1ccc(C2=NN(CC(=O)NCCc3ccccc3)C(=O)CC2)cc1`, the Potency was 5.19 µM (active).

Regarding `O=C1NC2(CCCCCC2)Oc2ccccc21`, the Potency is 20 µM (active).

Take `O=S(=O)(NCCc1ccccc1)c1ccc(Br)s1`: the Potency was 31.6 µM (active).

With `Nc1nnc(CCC2CCCCC2)s1`, the Potency was 10 µM (active).

For the compound `Cc1cccc(NC(=O)N2CCCCCC2)c1C`, the Potency is 8.91 µM (active).

Take `C/C(=N\O)C(C)(C)Nc1ccc(Br)cc1`: the Potency is 8.91 µM (active).

For `O=C(CCC1CCCCC1)Nc1nccs1`, the Potency was 39.8 µM (active).

With `CC1CCCC(NC(=O)COC(=O)CCc2ccccc2)C1C` (stereo not drawn), the Potency was 25.1 µM (active).

Regarding `Cc1cc(C)cc(Oc2ccccc2CO)c1`, the Potency was 14.1 µM (active).

For the compound `Nc1cc(N)nc(SCC(=O)N2CCc3ccccc32)n1`, the Potency is 7.08 µM (active).

Regarding `O=C1CC(c2ccc(O)cc2)Oc2ccccc21` (stereo not drawn), the Potency was 15.8 µM (active).

With `Cc1ccc(Cn2cccc(NC(=O)NC3CCCCC3)c2=O)cc1`, the Potency was 15.8 µM (active).

`O=[N+]([O-])c1ccc(CNc2ccc(Cl)cc2)s1`: the Potency is 22.4 µM (active).

Turning to `O=C(CCNc1cccc(Cl)c1)c1ccco1`, the Potency was 31.6 µM (active).

Regarding `CCCC(C)NS(=O)(=O)c1ccc(OC)c(C)c1` (stereo not drawn), the Potency is 20 µM (active).

Turning to `Cc1ccc(-c2ccc(=O)n(Cc3ccc(F)cc3)n2)cc1`, the Potency is 35.5 µM (active).

Consider `Cc1cc(C)n2nc(CC(=O)NC3CCCCCC3)nc2n1`, for which the Potency was 8.91 µM (active).

Consider `O=C(NC1CCCCCCC1)c1cc(COc2ccc3ncccc3c2)on1`, for which the Potency is 12.6 µM (active).

As to `Cc1ccc(SCC(=O)N2N=CCC2c2ccccc2)cc1` (stereo not drawn), the Potency is 15.8 µM (active).

Regarding `O=C(COC(=O)c1cccs1)NCC1CCCCC1`, the Potency is 20 µM (active).
